Hits are enriched below; roughly 19% of the tested compounds scored in any of these assays.
TDP1 cell CPT = DT40-hTDP1 cell growth loss with CPT | Potency, µM (highest dose often 46.2 µM), for the others: top-dose activity change, negative = growth inhibition, hits mostly inhibitors | chicken DT40 Tdp1-/-;hTDP1 cells + 20 nM CPT, ATP luminescence, 48 h | hit rate 12% among 420,000; note: potency is the fitted concentration of half-maximal effect; % is set by controls: 0 for no effect and ±100 for the full control effect; nearly all actives have a fitted effect of over 55% in size
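Chicken DT40 Tdp1-/- cells stably complemented with human TDP1 were seeded at 400 cells/well in medium containing 20 nM camptothecin, exposed to pin-transferred compounds, and grown at 37 °C for at least 48 hr. Viability was read as ATP luminescence.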
IL-1B inflam inh = blocks inflammasome-driven IL-1 beta release; hit rate 4.7% among 360,000; THP-1 LPS/ATP IL-1B secretion, AlphaLISA, 16 h; hits give low values; activity change, % at 57.5 µM; in the data active = activity change below about -50%; inconclusive = mostly about -30% to -49%; note: % is set by controls: 0 for no effect and ±100 for the full control effect
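THP-1 cells pretreated 1 hr with compounds (up to 57.5 uM final), then stimulated with LPS (250 ng/mL final) plus ATP (1.25 mM final); secreted IL-1B measured by AlphaLISA after 16 hr, decreased signal indicating inhibition.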
DT40 TDP1 no CPT = qHTS for Inhibitors of human tyrosyl-DNA phosphodiesterase 1 (TDP1): qHTS in cells in absence of CPT. hit rate 15% among 420,000. Potency, µM (doses to about 46.2 µM), for inactives: at the highest dose activity change, negative = growth inhibition, hits mostly inhibitors. DT40 Tdp1-/- hTDP1 cells, no CPT, ATP luminescence, 48 h; note: potency is the fitted concentration of half-maximal effect; % is set by controls: 0 for no effect and ±100 for the full control effect; nearly all actives have a fitted effect of over 55% in size
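Cells were dispensed at 400 per well, compounds added by pin tool, plates incubated ≥48 hr at 37 °C, then CellTiter-Glo added for 30 min at room temperature before luminescence reading. Line: DT40 Tdp1-/- complemented with hTDP1; camptothecin omitted.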
MCF10A rerep = DNA re-replication induction in MCF 10a cells; hit rate 2.9% among 350,000; Potency, µM (doses to about 46.1 µM), without a hit: at the highest dose activity, positive = re-replication, most hits filed as activators; MCF 10A DNA re-replication, Hoechst nuclear intensity, 48 h; AID 624296; note: potency is the fitted concentration of half-maximal effect; % of control where 0% means no effect; nearly all actives have a fitted effect of over 50% in size
SW480 rereplic = induces DNA re-replication in SW480 colon adenocarcinoma cells | SW480 DNA re-replication, Hoechst DNA content imaging, 48 h | Potency, µM (series often up to 46.1 µM), without a hit: at the top dose re-replication activation, usual class: activators | hit rate 1.8% among 340,000 | AID 624297; note: potency is the fitted concentration of half-maximal effect; % of control where 0% means no effect; nearly all actives have a fitted effect of over 55% in size
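SW480 cells exposed to compounds for 48 hr at 37 C, 5% CO2, then Hoechst-stained 40 min. Nuclear DNA content imaged by fluorescence scanning (405 nm excitation, 500-530 nm emission); re-replication scored as increased high-intensity nuclei.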
Chronic BCR inh = blocks chronic active B-cell receptor signaling; Potency, µM (highest dose often 46.1 µM), without a hit: at the highest dose activity change, negative = inhibition, actives largely listed as inhibitors; ABC-DLBCL IkBa-CBG/CBR reporter, luminescence ratio, 4 h; AID 493014; hit rate 0.05% among 340,000; active = well fitted inhibition curve with a large enough effect in the signal ratio, with a control signal flat, not every such curve was filed as active; inconclusive = small, poorly fitted or top-dose-only effect, or effect the other way, or a change in a side signal; the % refers to the signal ratio;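 note: potency is the fitted concentration of half-maximal effect; plate controls were basal doxycycline-induced cells for no effect and cells given 10 µM MG132 for full effect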
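Compounds up to 46 uM were incubated four hours with TMD8 cells whose green CBG68 luciferase is fused to IkappaBalpha; red CBR luminescence normalised the signal, and concentration-effect curves were fitted to fusion, red and ratio data.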
Active calls of the source: *; ? = inconclusive; . = no result shown; [ ] = remark or other dose. Unless noted, calls come from the whole dose curve; as a rule, active = well fitted curve in the direction sought with a large enough effect; inconclusive = small, poorly fitted or top-dose-only effect, or another doubt; inactive = no such curve, though single readings can be large; an effect the other way counts as inactive or inconclusive.

SMILES	TDP1 cell CPT	IL-1B inflam inh	DT40 TDP1 no CPT	MCF10A rerep	SW480 rereplic	Chronic BCR inh
CC1(C)CC(=O)C2=C(C1)Nc1cc3c(cc1C2c1ccc(F)cc1)OCO3 (stereo unspecified)	?	0	?	?	-15%	-2%
CC1(C(=O)O)CCCN(C(=O)c2cccnc2Oc2ccccc2)C1 (stereo unspecified)	0%	24	-4%	.	.	.
CC(=O)c1cccc(NC(=O)c2ccc(N(C)S(C)(=O)=O)cc2)c1	-13%	23	-26%	-10%	-2%	-1%
CCN(CC)CCN(C(=O)CCS(=O)(=O)c1ccccc1)c1nc2cc(C)cc(C)c2s1	21µM*	-102*	?	21%	30%	8%
O=C(c1ccc(CS(=O)Cc2ccc(Cl)cc2)o1)N1CCN(c2ccccn2)CC1 (stereo unspecified)	?	-62*	?	7%	12%	0%
COc1ccccc1C1CC(=O)NC(C)=C1C(=O)OCC(C)C (stereo unspecified)	12µM*	15	13µM*	18%	-4%	-1%
CCOC(=O)C1=C(C)NC(C)=C(C(=O)OCC)C1c1ccc(Br)o1	9.2µM*	-72*	23µM*	?	15%	-7%
Cc1ccc(/C=C/C(=O)Nc2ccc(N(C)C)cc2)o1	21µM*	-29	?	3%	-2%	?
COc1cc(OC)c2c(-c3ccccc3)cc(=O)oc2c1C(CCN1CCOCC1)c1ccc(N(C)C)cc1 (stereo unspecified)	5.8µM*	0	6.5µM*	14%	?	-13%
CCC(C)NC(=O)CCC(=O)Nc1ccc2nc(N3CC(C)CC(C)C3)cc(C)c2c1 (stereo unspecified)	-17%	-59*	16µM*	21µM*	?	5%
CCOc1ccccc1CNC(=O)c1cc2occc2n1C	9%	10	-7%	-1%	0%	0%
Cc1onc(-c2ccccc2)c1C(=O)NNC(=S)NC(=O)c1ccc(Br)cc1	?	-5	?	?	?	-5%
CCN1CCN(c2ccc(NC(=O)c3ccc4c(c3)[nH]c(=O)n4Cc3ccc(OC)cc3)cc2)CC1	23µM*	-9	?	?	?	-16%
CCN(CC)CCN(C(=O)/C=C/c1cccs1)c1nc2ccc(Cl)cc2s1	?	13	?	-10%	?	-5%
O=C(NCc1cccnc1)c1ccc(NC(=O)c2ccc([N+](=O)[O-])cc2)cc1	13µM*	7	9.2µM*	14%	-7%	-7%
COc1cccc(-c2csc(N3CCN(C(=S)Nc4cccc(Cl)c4)CC3)n2)c1	-15%	-81*	-25%	20%	-4%	?
Cc1ccc(S(=O)(=O)N(C)C[C@@H]2Oc3ccc(NC(=O)CCC(F)(F)F)cc3CC(=O)N([C@@H](C)CO)C[C@@H]2C)cc1	4.1µM*	46	5.8µM*	3.7µM*	3.7µM*	?
Cc1ccnc2nc(C(=O)OCC(=O)N(CC(C)C)C3CCS(=O)(=O)C3)nn12 (stereo unspecified)	-2%	0	15%	9%	-15%	1%
CCOC(=O)C1=C(N)OC(CCl)=C(C#N)C1c1ccsc1 (stereo unspecified)	2.1µM*	-2	2.6µM*	2%	6%	2%
Cc1cccc(Nc2ncnc3c2cnn3C)c1	-18%	-3	-10%	7%	-11%	10%
COc1ccc(NC(=O)CSc2nnc(-c3cccs3)o2)cc1	-10%	.	-3%	.	.	.
Cc1ccc(C)c(-n2ccnc2SCC(=O)c2c(N)n(C3CC3)c(=O)[nH]c2=O)c1	?	6	?	10%	18µM*	-1%
Cc1noc(C)c1COC(=O)c1cccc(S(=O)(=O)N2CCCCCC2)c1	15µM*	15	15µM*	?	4%	?
COc1cccc(-c2cc(CC3(O)CCN(CCCc4ccccc4)CC3)on2)c1	-14%	?	5%	?	-3%	-1%
COc1ccc(NC(=O)c2cc3nc(-c4ccc(Cl)c(Cl)c4)cc(C(F)(F)F)n3n2)c(OC)c1	10%	.	6%	.	.	.
SMILES	TDP1 cell CPT	IL-1B inflam inh	DT40 TDP1 no CPT	MCF10A rerep	SW480 rereplic	Chronic BCR inh
CCCC(C(=O)Nc1ccc(S(=O)(=O)N2CCOCC2)cc1)c1ccccc1 (stereo unspecified)	?	?	?	?	0.23µM*	?
COc1ccc2c3c([nH]c2c1)[C@H]1C[C@H]2[C@H](C[C@@H](O)[C@H](OC)[C@H]2C(=O)O)CN1CC3	?	-82*	?	?	?	0%
CCN(c1ccccc1)c1ccc2cc(S(=O)(=O)N3CCCC3)ccc2n1	26µM*	.	21µM*	.	.	.
NC(=O)c1ccc(C[C@H](C(=O)O)N2C(=O)c3ccc(C(=O)O)cc3C2=O)cc1	.	.	.	.	.	6%
COc1ccc(S(=O)(=O)N(C)C[C@H]2OCCCC[C@@H](C)Oc3ccc(NC(=O)CCC(F)(F)F)cc3C(=O)N([C@H](C)CO)C[C@@H]2C)cc1	-26%	10	-30%	.	.	.
CCCCCCCCCCCCCCCCCC(=O)[O][Al]	0%	.	-7%	.	.	.
O=C1Nc2ccccc2O/C1=C\c1c(F)cccc1Cl	?	35	?	?	?	-14%
Clc1ccc2oc3c(Cl)ncnc3c2c1	18µM*	-101*	6.5µM*	?	?	-2%
CCCN1C(=O)c2ccccc2CC1(C)C(=O)NC1CCCCC1 (stereo unspecified)	-23%	.	-24%	.	.	.
Cc1cccc(-c2nc(CSc3nncn4c3cc3sccc34)c(C)o2)c1	-96%	.	?	.	.	.
O=C(Nc1ccc2nc(SCC(=O)N3CCOCC3)sc2c1)c1ccc(Br)cc1	?	.	2.3µM*	.	.	.
Cc1ccc(Cn2c(C(CO)Nc3nc(-c4ccc(Cl)c([N+](=O)[O-])c4)cs3)nc3ccccc32)cc1 (stereo unspecified)	?	?	?	-16%	7%	.
CC1(C)Cc2cccc(OCC(=O)Nc3cc(S(C)(=O)=O)ccc3Cl)c2O1	-22%	5	-18%	26%	-11%	5%
Cc1ccc(-c2nnc3n2N=C(c2ccccc2Br)CS3)cc1	12µM*	-7	8.2µM*	3%	-14%	-1%
Cc1cccc(NC(=O)C2CCN(C(=O)c3ccccc3C)CC2)n1	-10%	7	-13%	5%	-8%	2%
CCS(=O)(=O)N1CCC(C(=O)NCCCN2CCN(c3ccccc3F)CC2)CC1	0%	28	3%	?	-13%	-5%
CCN(CC)CCCN(C(=O)c1ccco1)c1nc(-c2ccc(C)cc2)cs1	18µM*	-85*	?	17%	?	?
